Compound activity deposited in PubChem by National Center for Advancing Translational Sciences (NCATS).
Compounds with a hit are over-represented: about 0.57% of the library has one in this group of screens.
IMPase inh: cell-permeable inhibitors of inositol monophosphatase (IMPase). 120,000 tested, under 10 active. inhibition (IP1 accumulation), % at 46.1 µM. P97697. AID 901. CHO-M1 cells, IP1 accumulation, HTRF TR-FRET ratio; active means well fitted curve in the direction sought with a large enough effect in the signal ratio, not every such curve was filed as active; inconclusive means small, poorly fitted or top-dose-only effect, or a change in a side signal; inactive means no such curve, though single readings can be large or run the other way; the % refers to the signal ratio;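 further: cells stimulated with carbachol in lithium chloride buffer; plate controls were DMSO basal wells for no effect and reference inhibitor wells for full effect; higher means more IMPase inhibition seen as more IP1 and lower FRET ratio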
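CHO-M1, 2000 cells/well, cultured 16–30 h; cpd up to 46 uM; carbachol (50 uM solution, stimulation buffer w/ 50 mM LiCl, pH 7.4), 30 min 37C; IP-One TR-FRET, 10 min RT; Ex 320/Em 665, 620; Hill-fit AC50.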
15-hLO-2 inh: blocks human 15-lipoxygenase 2 activity; O15296; 0.56% of 110,000 active; Potency, µM (titrated, usually from 57.1 µM), inactives show at the top dose activity change, negative = inhibition, actives largely listed as inhibitors; AID 881; purified 15hLO-2, xylenol orange hydroperoxide absorbance; further: potency means the concentration at half of the fitted maximal effect; nearly all actives have a fitted effect of over 60% in size
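Read-out: hydroperoxide product oxidises ferrous iron, measured as xylenol orange complex via the 573-to-405 nm absorbance ratio after 30 min. Reaction: 50 nM enzyme, 15 min compound preincubation, 45 uM arachidonic acid, 90 min RT, Hepes pH 7.5 with Triton X-100.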
IMPase Li cell: IMPase inhibition in cells with lithium potentiation; Potency, µM (titrated, usually from 59.4 µM), without a hit: top-dose activity, negative = IMPase inhibition, hits mostly inhibitors; 0.35% of 210,000 active; CHO-M1 cells, IP1 TR-FRET (IP-One), carbachol + lithium;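 further: IP1 builds up when IMPase is blocked and the TR-FRET signal falls; potency means the concentration at half of the fitted maximal effect; plate controls were basal vehicle for no effect and high inhibitor control for full effect; nearly all actives have a fitted effect of over 50% in size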
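Test compounds were applied to CHO-M1 cells previously cultured for 16–30 h at 2000 per well. A small lithium amount accompanied them; after 30 min at 37C, IP1 was quantified by TR-FRET.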
12-hLO inh: blocks human 12-lipoxygenase activity; purified 12-hLO, xylenol orange hydroperoxide absorbance; 0.12% of 150,000 active; Potency, µM (titrated, usually from 57.1 µM), for the others: at the top dose activity change, negative = inhibition, usual class: inhibitors; AID 1452; further: potency means the concentration at half of the fitted maximal effect; nearly all actives have a fitted effect of over 55% in size
Target sequence (P18054 whole entry, looked up): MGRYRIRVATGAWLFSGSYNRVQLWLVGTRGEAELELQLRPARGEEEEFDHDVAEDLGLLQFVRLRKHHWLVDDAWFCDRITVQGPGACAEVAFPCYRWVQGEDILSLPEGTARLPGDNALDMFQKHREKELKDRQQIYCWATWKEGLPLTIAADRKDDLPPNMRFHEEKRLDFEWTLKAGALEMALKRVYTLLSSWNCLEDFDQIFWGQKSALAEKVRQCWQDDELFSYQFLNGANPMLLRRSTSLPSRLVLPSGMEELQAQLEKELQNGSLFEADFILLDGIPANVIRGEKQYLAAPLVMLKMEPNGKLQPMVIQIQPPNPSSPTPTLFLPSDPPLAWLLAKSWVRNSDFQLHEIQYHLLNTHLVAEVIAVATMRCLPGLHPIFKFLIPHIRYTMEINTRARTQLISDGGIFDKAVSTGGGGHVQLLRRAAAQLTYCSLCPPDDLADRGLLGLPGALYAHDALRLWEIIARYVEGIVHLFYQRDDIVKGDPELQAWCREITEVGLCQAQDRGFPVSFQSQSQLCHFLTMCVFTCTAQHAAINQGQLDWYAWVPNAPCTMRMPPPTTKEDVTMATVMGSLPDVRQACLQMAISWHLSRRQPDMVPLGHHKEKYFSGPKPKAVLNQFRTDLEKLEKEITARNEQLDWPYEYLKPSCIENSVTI
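150 nM 12hLO, 25 mM Hepes pH 7.0 + 0.01% Triton X-100; cpd preinc 15 min RT; 40 uM arachidonic acid, 30 min RT; Fe-XO 30 min; A573/A405 ratio as read-out.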
* = called active by the depositor; ? = inconclusive; · = no result shown; [ ] = another dose, or the depositor's remark. Unless noted, the call rests on the fitted dose curve; in most records, active means well fitted curve in the direction sought with a large enough effect; inconclusive means small, poorly fitted or top-dose-only effect, or another doubt; inactive means no such curve, though single readings can be large; an effect the other way counts as inactive or inconclusive. Unless noted, on the % scale 0 is the no-effect control and ±100 the full control effect.

SMILES	IMPase inh	15-hLO-2 inh	IMPase Li cell	12-hLO inh
Cc1cccc(NC(=O)CN2C(=O)S/C(=C\c3ccc(-c4cccc(C(=O)O)c4C)o3)C2=O)c1	·	·	2%	·
O=S(=O)(O)c1ccc(N=Nc2ccc3c(S(=O)(=O)O)cccc3c2O)c2ccccc12	·	-3%[11.4 µM]	9%	1%[11.4 µM]
COCCCn1c(=S)[nH]c2c(sc3ccccc32)c1=O	·	·	10µM*	·
COc1ccc(S(=O)(=O)CCc2nnc(NC(=O)c3cccs3)s2)cc1	?	-12%	?	-6%
Cc1ccc(C)c(N(CC(=O)Nc2ccc(-c3nc4ccc(C)cc4s3)cc2)S(C)(=O)=O)c1	·	·	-16%	0%
Nc1nc(NCC2CCC(CNS(=O)(=O)c3cccc4ccccc34)CC2)nc2ccccc12 (configuration not stated)	·	36%[0.0915 µM]	19%	-2%[0.00818 µM]
Cc1ccc(C(=O)C2=C(O)C(=O)N(c3ncccn3)C2c2ccc(Cl)cc2)o1 (configuration not stated)	?	·	13µM*	15%
Cn1c(NC(=O)c2ccccc2)c(-c2ccccn2)c(=O)c2ccccc21	6	-4%	22µM*	6%
CCOc1cc(NC(=S)Nc2ccccc2)c(OCC)cc1NC(=O)c1ccc(OC)cc1	5	25µM*	-8%[38.3 µM]	-25%
CC(C)=CCl	·	4%	-15%	-4%
Nc1ccc(N(c2ccccc2)c2ccc(N)cc2)cc1	3	0.63µM*	-2%[38.3 µM]	-29%
Cc1ccc(NCc2ccccc2OCc2ccccc2F)cc1	0	5%	46%[38.3 µM]	-7%
Cn1cccc1C(=O)C(=O)Nc1cc(Cl)cc(Cl)c1	13	-7%	14µM*	5%
O=C(Nc1ccncc1)c1cc(-c2ccccn2)nc2ccccc12	·	·	3%	·
COC(=O)Cn1c(=NC(=O)C(C)(C)C)sc2c(C)cc(C)cc21	10	-6%	38%[38.3 µM]	-2%
Cc1cccnc1Sc1c([N+](=O)[O-])ncn1C	-5	9%	0%[38.3 µM]	-2%
COc1cc(N=c2ssnc2Cl)c(OC)cc1Cl	9	25µM*	8%[38.3 µM]	20µM*
O=C(COc1ccc(Cl)cc1)NCc1nnc(SCC(=O)NC2CCCCC2)o1	-2	7%	11µM*	-2%
CN1CCN(c2ncc3ncc(=O)n(CCC#N)c3n2)CC1	·	-9%	-4%	·
CCOC(=O)Nc1ccc2c(c1)Nc1ccccc1S2	10	13µM*	38%[38.3 µM]	-10%
Cc1sc(NC(=S)NC(=O)CCc2ccccc2)c(C(N)=O)c1C	·	·	11µM*	-7%
CC(=O)C1=C(O)C=C2Oc3c(C(C)=O)c(O)c(C)c(O)c3C2(C)C1=O (configuration not stated)	·	·	7%	·
COC(=O)c1cc(Cl)c(NC(=O)/C=C/c2ccc(OC)c(OC)c2)cc1OC	-8	-2%	10µM*	1%
C[C@H](OP(=O)(O)O)[C@H](N)C(=O)O	·	-2%[11.4 µM]	-15%	2%[11.4 µM]
Nc1nonc1-c1nc2ccccc2n1Cc1c(Cl)cccc1Cl	4	·	·	·
SMILES	IMPase inh	15-hLO-2 inh	IMPase Li cell	12-hLO inh
COc1cccc(-c2nc(-c3ccc(NC(=O)Cc4ccccc4OC)cc3)no2)c1	9	3%	23%[38.3 µM]	-5%
CCCCCCCCCCCCCCCC(=O)OCC(O)C1OC(=O)C(O)=C1O (configuration not stated)	·	8.9µM*	0%	-1%[0.00818 µM]
CC1=NOC(=O)/C1=C\c1ccc(-c2cc(Cl)ccc2Cl)o1	1	2µM*	?	-5%
CCCOc1ccc(C(=O)Nc2nc(C)c(Cc3ccc4c(c3)OCO4)s2)cc1	·	·	10µM*	1%
COc1ccc(-c2nc3c(c4c2C[C@H](c2ccccc2)OC4)CN(S(=O)(=O)c2ccc(Cl)c4nonc24)CC3)c(C)c1	·	·	3%	-7%[11.4 µM]
COC(=O)N/N=C\c1cccc(OC(=O)c2cccs2)c1	·	·	1%	·
CCC(=O)N=c1sc2c(C)cc(C)cc2n1CC(=O)OC	7	1%	13µM*	-9%
O=C(/C=C/c1ccc(O)c(O)c1)OCCc1ccccc1	·	10µM*	20%	?
Clc1ccc(-n2ncc3c(N4CCCCCC4)ncnc32)cc1	?	-1%	39%[38.3 µM]	-2%
N#C/C(=C\c1ccc(O)c(O)c1)C(=O)NCCCc1ccccc1	10	?	12%	?
CCN(CC)Cc1c(O)c(Cl)cc2c3c(c(=O)oc12)CCCC3	-21	42%	13µM*	-24%
CCNc1ncc2nc(-c3cccs3)c(=O)n(CCC#N)c2n1	·	-23%	0%	·
CCOC(=O)C1(C)/C(=N/Nc2ccc(Cl)cc2)C(=O)C(=O)N1c1ccccc1 (configuration not stated)	5	?	10%[38.3 µM]	?
Cc1ccc2nc(-c3ccc(SCC(=O)Nc4ccc5c(c4)OCCO5)nc3)[nH]c2c1	·	·	14%	0%
CC(/C=C1\N=C(SCc2ccccc2Cl)SC1=O)=C\c1ccccc1	-5	25µM*	3%[38.3 µM]	-6%
COc1cccc2c(=S)c(CCC(C)=O)c(C)[nH]c12	-20	·	10µM*	-1%
COc1ccc(-c2nc3cnc(OC)nc3n(C3CC3)c2=O)cc1	·	15%	13µM*	1%
CC(C)[C@H](NC(=O)c1ccccc1Cl)C(=O)OCc1cc(=O)n2cc(Br)ccc2n1	·	·	11µM*	·
Cc1ccc(S(=O)(=O)N(Cc2cc3cc4c(cc3[nH]c2=O)OCCO4)CC2CCCO2)cc1 (configuration not stated)	-9	-1%	7.1µM*	2%
S=C(NCCc1ccccc1)NC1CCCCCC1	-5	25µM*	3%	?
CCCCCCCCCCC/C=C\C/C=C\CCCC(=O)O	·	·	7%	1%
COc1ccc(OC)c(N=c2ssnc2Cl)c1	2	25µM*	-1%[38.3 µM]	8.9µM*
O=C(c1ccccc1)[C@H](Nc1ccc2ccccc2c1)c1ccccc1	·	-13%[11.4 µM]	-4%	-3%[11.4 µM]
CCOC(=O)c1sc2nc(NC(=O)C3CCCCC3)sc2c1C	-3	2%	?	2%
CCOc1ccc(-c2nc(SCC(=O)NC3CCCC3)c(-c3ccccc3)[nH]2)cc1OC	22	·	·	·
N=C(N)c1ccc(OCCCCCOc2ccc(C(=N)N)cc2)cc1 (tested in a mixture with another compound)	13	48%	10%	7%
CCOC(=O)CSC1=C(C#N)C(c2ccc(OC)cc2)C2=C(CC(C)(C)CC2=O)N1 (configuration not stated)	?	-28%	10µM*	-21%
O=C(CSc1nc2nc(-c3cccs3)cc(C(F)(F)F)c2c(=O)[nH]1)NCc1ccco1	?	-9%	8.9µM*	-6%
O=C(O)C(Cc1ccccc1)N1C(=O)/C(=C/c2cccc3ccccc23)SC1=S (configuration not stated)	5	20µM*	18%	-4%
O=C1NN(c2ccc(Cl)c(Cl)c2)C(=O)/C1=C/c1cccc(OC(=O)c2cccs2)c1	-1	10µM*	28%[38.3 µM]	?
